± gives the standard deviation of the averaged measurements. In all, about 33,000 sequences were measured (“E-score (dimensionless, -0.5 to 0.5)”: median about -0.049, highest 2% from about 0.37 on). The entries come from a sample that favours the highest values as a whole.
Tested on: T1, PmTbr T-box DNA-binding domain (GST fusion)
T1 sequence: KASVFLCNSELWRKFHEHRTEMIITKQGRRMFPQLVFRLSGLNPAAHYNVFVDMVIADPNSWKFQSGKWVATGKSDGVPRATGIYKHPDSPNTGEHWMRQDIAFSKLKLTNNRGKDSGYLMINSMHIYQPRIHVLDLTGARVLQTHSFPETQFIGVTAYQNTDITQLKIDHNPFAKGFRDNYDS
Assay: PBM E-score of 8-mer (E-score (dimensionless, -0.5 to 0.5)); Tbr is Tbrain of the sea star Patiria miniata (Pm) or the sea urchin Strongylocentrotus purpuratus (Sp); higher = stronger binding preference
Details: the construct has about 5 more residues each side
Method: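 Universal protein-binding microarray (Agilent AMADID 016060, 60-bp probes with a 35-bp variable region) incubated with 200 nM GST-fused Patiria miniata Tbr T-box DNA-binding domain (residues 272-466) in PBS pH 7.5. Scored for every ungapped 8-mer (given with its reverse complement) by the Universal PBM Analysis Suite as E-score (modified Wilcoxon-Mann-Whitney enrichment, range -0.5 to 0.5; >0.45 counts as bound) and Z-score of median probe intensity. Two replicate arrays (datasets 1 and 2).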
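Also: 200 nM protein in PBS on universal arrays averaged over duplicate arrays.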

Row | Sequence | PBM E-score of 8-mer
1 | AATTGGCA | 0.247 ± 0.036
2 | ATTCAGAG | -0.13 ± 0.0013
3 | ACACCTGC | 0.461 ± 0.017
4 | AGGCAAAT | -0.324 ± 0.053
5 | GCAGGGGC | -0.193 ± 0.12
6 | ATAAGGTA | 0.0248 ± 0.096
7 | AGGCACGG | -0.0977 ± 0.04
8 | ACAAGTGC | 0.249 ± 0.005
9 | AAACCTCT | -0.362 ± 0.051
10 | ATAGTGTC | 0.335 ± 0.011
11 | TGACCTCA | 0.0125 ± 0.0081
12 | AGTAACAA | 0.167 ± 0.0063
13 | CGCGCTAG | 0.159 ± 0.019
14 | CACCTCCA | 0.423 ± 0.0067
15 | GACCTGCA | 0.0626 ± 0.036
16 | GCAGAAAA | -0.0494 ± 0.066
17 | CCCAAGGG | -0.052 ± 0.028
18 | CCATAGGA | -0.0411 ± 0.059
19 | ACACCCGA | 0.422 ± 0.012
20 | TTGCGAAA | 0.349 ± 0.034
21 | CGAGGTAC | -0.1003 ± 0.00044
22 | ATTCGCGA | 0.389 ± 0.0025
23 | AGTGTTTA | 0.258 ± 0.043
24 | CACACAAA | 0.0927 ± 0.064
25 | CGCTTTGC | -0.129 ± 0.036
26 | TCCCCAGA | -0.207 ± 0.12

Row | Sequence | PBM E-score of 8-mer
27 | AGTGTTAT | 0.397 ± 0.016
28 | AGGGGGTG | 0.316 ± 0.027
29 | CTTCAATC | 0.0436 ± 0.043
30 | AACTTGCG | 0.137 ± 0.02
31 | GAATTGTC | 0.184 ± 0.0043
32 | CGTAGGCC | -0.213 ± 0.033
33 | AAGTGCTA | 0.448 ± 0.016
34 | AAGTGGGG | 0.189 ± 0.07
35 | ATAACATC | -0.101 ± 0.065
36 | ACAGGTCC | 0.0798 ± 0.068
37 | TGATACAA | 0.126 ± 0.037
38 | CTTCGCGC | 0.3742 ± 0.0014
39 | AAGTGTGT | 0.34 ± 0.03
40 | GGCTAAAA | -0.22 ± 0.064
41 | AACAGGTC | 0.14 ± 0.036
42 | GAACTGAA | -0.228 ± 0.021
43 | CAAGGTGA | 0.406 ± 0.0091
44 | CACACCAG | 0.399 ± 0.018
45 | CGGCAAAA | -0.0622 ± 0.057
46 | AGGGTGTA | 0.317 ± 0.0034
47 | CCCGATTA | 0.0524 ± 0.024
48 | AGGAGGTA | -0.0739 ± 0.034
49 | CCTTCCAC | 0.0992 ± 0.017
50 | TCGCACCA | 0.44 ± 0.0079
51 | CAGCATAC | -0.00656 ± 0.045
52 | GGCAACGA | 0.0835 ± 0.033

Row | Sequence | PBM E-score of 8-mer
53 | AAATTCTT | -0.155 ± 0.029
54 | AGCAGGTG | 0.414 ± 0.026
55 | CCGATCCG | -0.094 ± 0.017
56 | GCCACACC | 0.394 ± 0.024
57 | AGCTGGGC | -0.222 ± 0.056
58 | AGGCGTTG | 0.369 ± 0.0053
59 | GAGGTGGC | 0.372 ± 0.036
60 | TGGTGTAA | 0.28 ± 0.011
61 | ACTTGTCA | 0.4044 ± 0.0039
62 | GCAACACC | 0.455 ± 0.0097
63 | CTCTCTGA | -0.253 ± 0.021
64 | ACCTTAAC | 0.0595 ± 0.0064
65 | AATTCGCA | 0.339 ± 0.032
66 | CCTGTTAA | 0.185 ± 0.023
67 | CCACCACC | 0.107 ± 0.044
68 | CACGTGAC | 0.315 ± 0.0075
69 | GCAAACCC | -0.0342 ± 0.058
70 | TCTTGGCA | 0.0497 ± 0.1
71 | AAGGAGGC | -0.181 ± 0.009
72 | ATGCTATA | -0.182 ± 0.01
73 | CCTGTCAC | 0.3665 ± 0.0036
74 | ATCCCGCG | -0.042 ± 0.095
75 | CCTCGCAC | 0.42 ± 0.014
76 | ACTTGCGG | -0.0023 ± 0.035
77 | CGTGCGAC | 0.277 ± 0.018
78 | GATGACAC | 0.36 ± 0.02

Row | Sequence | PBM E-score of 8-mer
79 | CGTTCGCA | 0.38 ± 0.037
80 | CTCACGCC | 0.3929 ± 0.00041
81 | GAAGTCTC | 0.102 ± 0.062
82 | ACAAGACC | 0.0576 ± 0.017
83 | CGCACAAA | 0.00904 ± 0.0019
84 | GCTCTGAC | -0.205 ± 0.092
85 | GAAGTGAC | 0.379 ± 0.017
86 | ACCTTTAT | 0.0337 ± 0.024
87 | TGCAGGAA | -0.153 ± 0.036
88 | CCCCTTAG | -0.195 ± 0.0038
89 | CACACGTG | 0.376 ± 0.019
90 | AACCTGTC | 0.30927 ± 0.00016
91 | GCATCAAC | 0.0651 ± 0.026
92 | AACCTCGA | 0.0311 ± 0.022
93 | GAATGGGA | -0.214 ± 0.011
94 | AATGCAGG | -0.116 ± 0.0066
95 | CAACCGAG | 0.0284 ± 0.0078
96 | ACTCAGAC | 0.0474 ± 0.069
97 | CGTGACGA | 0.331 ± 0.031
98 | ATCACACG | 0.39 ± 0.0083
99 | CTCGCAGA | 0.00155 ± 0.054
100 | CTCCGTCC | -0.281 ± 0.02
101 | CTTCGCGA | 0.277 ± 0.011
102 | AGTGACCA | 0.0489 ± 0.11
103 | CCTGAGAG | 0.208 ± 0.03
104 | CCCGAGGG | -0.251 ± 0.11

Row | Sequence | PBM E-score of 8-mer
105 | GTGGGCCA | -0.191 ± 0.031
106 | CTGCTTGC | -0.132 ± 0.025
107 | TAGGTGCA | 0.22 ± 0.024
108 | AATCTTTA | -0.0517 ± 0.059
109 | GTAGTCGA | -0.0608 ± 0.0079
110 | CTATTATC | -0.101 ± 0.018
111 | GGAGCATA | -0.0893 ± 0.017
112 | CACACGTC | 0.4359 ± 0.0027
113 | AGCACCGG | 0.0404 ± 0.045
114 | GCCACCCC | 0.208 ± 0.0084
115 | ACTCAGCA | -0.151 ± 0.053
116 | ATGACACG | 0.312 ± 0.017
117 | AAGTTAGC | 0.192 ± 0.011
118 | CTAGCAAG | 0.0488 ± 0.014
119 | GCCGACCC | -0.256 ± 0.038
120 | GCACGTGC | 0.2695 ± 0.0011
121 | CCATACTC | 0.0602 ± 0.026
122 | ACCACCCG | 0.189 ± 0.017
123 | CCTACCCC | -0.152 ± 0.039
124 | AGTTAACA | 0.334 ± 0.013
125 | GGAGTGGA | -0.0457 ± 0.03
126 | TACCTCGA | -0.0364 ± 0.012
127 | ATCAACGG | -0.182 ± 0.042
128 | AAAGTGTC | 0.4215 ± 0.0027
129 | CTACTCGA | -0.0985 ± 0.018
130 | CAGTAGAC | -0.0988 ± 0.05

Row | Sequence | PBM E-score of 8-mer
131 | AGACGTAA | -0.2 ± 0.092
132 | ATCCTGCC | -0.0684 ± 0.0044
133 | ATCGCGAT | 0.38 ± 0.014
134 | AGCGTGAA | 0.381 ± 0.004
135 | AGTAGAGA | -0.165 ± 0.0094
136 | GGACACAC | 0.101 ± 0.0014
137 | TATTCGGA | -0.32 ± 0.033
138 | AGTGTCGG | 0.38 ± 0.0074
139 | CATCGCGA | 0.15 ± 0.043
140 | AGTGCTGC | 0.0868 ± 0.0037
141 | GATATACC | -0.114 ± 0.031
142 | CCTAGATC | -0.0223 ± 0.021
143 | GTGTGTAA | 0.214 ± 0.022
144 | CACCTACG | 0.412 ± 0.0089
145 | CCACCTGC | 0.299 ± 0.02
146 | ACAGTTAG | 0.0702 ± 0.027
147 | CGCACTTA | 0.293 ± 0.022
148 | ACACGTTA | 0.3709 ± 0.0015
149 | AATTGGAA | -0.0872 ± 0.056
150 | AGGTGTTG | 0.4891 ± 0.0019
151 | GCGTTAAC | 0.275 ± 0.056
152 | GACCTTGC | -0.145 ± 0.021
153 | ACTAACAA | 0.214 ± 0.032
154 | AACACTTC | 0.442 ± 0.014
155 | ACTACCTC | -0.248 ± 0.022
156 | GCACCCGC | 0.333 ± 0.012

Row | Sequence | PBM E-score of 8-mer
157 | AGGGTGAC | 0.326 ± 0.031
158 | GAGACCTA | -0.16 ± 0.033
159 | GAGTGAAA | 0.16 ± 0.1
160 | CGGTGTTA | 0.37 ± 0.0083
161 | GCTAACTA | 0.212 ± 0.07
162 | GTGGCTCA | 0.0273 ± 0.048
163 | GACAGCGC | 0.0941 ± 0.072
164 | CGCGAACC | 0.328 ± 0.0044
165 | ATGGGTAC | -0.173 ± 0.035
166 | AACACCGA | 0.234 ± 0.034
167 | CATAACAA | 0.0483 ± 0.038
168 | AGCTGCCA | 0.18 ± 0.026
169 | AGAGCACT | -0.194 ± 0.044
170 | ACTAGCAC | 0.381 ± 0.013
171 | TTGTCAAA | 0.144 ± 0.09
172 | GAGGCCTA | -0.176 ± 0.014
173 | AGGCGACC | -0.13 ± 0.17
174 | AACAGGTG | 0.4042 ± 0.00081
175 | GCCATGTA | -0.101 ± 0.045
176 | CACCTCGG | 0.426 ± 0.015
177 | GCGTGAGA | 0.368 ± 0.021
